{"source": "the supplement of paper PMC4466140", "data": [{"target": "AgAbp1", "assay": "SPOT peptide array binding signal intensity (averaged, normalized) (arbitrary units (background-subtracted, floor 0; scale differs between SH3 domains)); higher = stronger binding of the SH3 domain to the peptide", "protocol": "(§1)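 GST-tagged SH3 domains from S. cerevisiae (Sc), A. gossypii (Ag), C. albicans (Ca) and S. pombe (Sp) were incubated at 10 ug/ml overnight at 4 C on cellulose SPOT membranes carrying 292 synthetic 15-mer peptides mined from the S. cerevisiae proteome (cysteines replaced by serines). Binding was detected with anti-GST antibody, HRP secondary and chemiluminescence, quantified with Genespotter, and reported as normalized spot intensities averaged over biological replicates.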", "values": [{"binder": "KTKQQKPAIPQKKSF", "SPOT peptide array binding signal intensity": 2190}]}, {"target": "AgBbc1", "assay": "SPOT peptide array binding signal intensity (averaged, normalized) (arbitrary units (background-subtracted, floor 0; scale differs between SH3 domains)); higher = stronger binding of the SH3 domain to the peptide", "protocol": "as §1", "values": [{"binder": "KTKQQKPAIPQKKSF", "SPOT peptide array binding signal intensity": 16.5}]}, {"target": "AgBem1-D1", "assay": "SPOT peptide array binding signal intensity (averaged, normalized) (arbitrary units (background-subtracted, floor 0; scale differs between SH3 domains)); higher = stronger binding of the SH3 domain to the peptide", "protocol": "as §1", "values": [{"binder": "KTKQQKPAIPQKKSF", "SPOT peptide array binding signal intensity": 7}]}, {"target": "AgBzz1-D1", "assay": "SPOT peptide array binding signal intensity (averaged, normalized) (arbitrary units (background-subtracted, floor 0; scale differs between SH3 domains)); higher = stronger binding of the SH3 domain to the peptide", "protocol": "as §1", "values": [{"binder": "KTKQQKPAIPQKKSF", "SPOT peptide array binding signal intensity": 73}]}, {"target": "AgBzz1-D2", "assay": "SPOT peptide array binding signal intensity (averaged, normalized) (arbitrary units (background-subtracted, floor 0; scale differs between SH3 domains)); higher = stronger binding of the SH3 domain to the peptide", "protocol": "as §1", "values": [{"binder": "KTKQQKPAIPQKKSF", "SPOT peptide array binding signal intensity": 21}]}, {"target": "AgCyk3", "assay": "SPOT peptide array binding signal intensity (averaged, normalized) (arbitrary units (background-subtracted, floor 0; scale differs between SH3 domains)); higher = stronger binding of the SH3 domain to the peptide", "protocol": "as §1", "values": [{"binder": "KTKQQKPAIPQKKSF", "SPOT peptide array binding signal intensity": "≤ 0"}]}, {"target": "AgFus1", "assay": "SPOT peptide array binding signal intensity (averaged, normalized) (arbitrary units (background-subtracted, floor 0; scale differs between SH3 domains)); higher = stronger binding of the SH3 domain to the peptide", "protocol": "as §1", "values": [{"binder": "KTKQQKPAIPQKKSF", "SPOT peptide array binding signal intensity": "≤ 0"}]}, {"target": "AgHof1", "assay": "SPOT peptide array binding signal intensity (averaged, normalized) (arbitrary units (background-subtracted, floor 0; scale differs between SH3 domains)); higher = stronger binding of the SH3 domain to the peptide", "protocol": "as §1", "values": [{"binder": "KTKQQKPAIPQKKSF", "SPOT peptide array binding signal intensity": 35.5}]}, {"target": "AgHse1", "assay": "SPOT peptide array binding signal intensity (averaged, normalized) (arbitrary units (background-subtracted, floor 0; scale differs between SH3 domains)); higher = stronger binding of the SH3 domain to the peptide", "protocol": "as §1", "values": [{"binder": "KTKQQKPAIPQKKSF", "SPOT peptide array binding signal intensity": "≤ 0"}]}, {"target": "AgLsb1", "assay": "SPOT peptide array binding signal intensity (averaged, normalized) (arbitrary units (background-subtracted, floor 0; scale differs between SH3 domains)); higher = stronger binding of the SH3 domain to the peptide", "protocol": "as §1", "values": [{"binder": "KTKQQKPAIPQKKSF", "SPOT peptide array binding signal intensity": "≤ 0"}]}, {"target": "AgLsb4", "assay": "SPOT peptide array binding signal intensity (averaged, normalized) (arbitrary units (background-subtracted, floor 0; scale differs between SH3 domains)); higher = stronger binding of the SH3 domain to the peptide", "protocol": "as §1", "values": [{"binder": "KTKQQKPAIPQKKSF", "SPOT peptide array binding signal intensity": 1.5}]}, {"target": "AgMyo5", "assay": "SPOT peptide array binding signal intensity (averaged, normalized) (arbitrary units (background-subtracted, floor 0; scale differs between SH3 domains)); higher = stronger binding of the SH3 domain to the peptide", "protocol": "as §1", "values": [{"binder": "KTKQQKPAIPQKKSF", "SPOT peptide array binding signal intensity": 4}]}, {"target": "AgNbp2", "assay": "SPOT peptide array binding signal intensity (averaged, normalized) (arbitrary units (background-subtracted, floor 0; scale differs between SH3 domains)); higher = stronger binding of the SH3 domain to the peptide", "protocol": "as §1", "values": [{"binder": "KTKQQKPAIPQKKSF", "SPOT peptide array binding signal intensity": 14}]}, {"target": "AgRvs167", "assay": "SPOT peptide array binding signal intensity (averaged, normalized) (arbitrary units (background-subtracted, floor 0; scale differs between SH3 domains)); higher = stronger binding of the SH3 domain to the peptide", "protocol": "as §1", "values": [{"binder": "KTKQQKPAIPQKKSF", "SPOT peptide array binding signal intensity": 0.333}]}, {"target": "AgSho1", "assay": "SPOT peptide array binding signal intensity (averaged, normalized) (arbitrary units (background-subtracted, floor 0; scale differs between SH3 domains)); higher = stronger binding of the SH3 domain to the peptide", "protocol": "as §1", "values": [{"binder": "KTKQQKPAIPQKKSF", "SPOT peptide array binding signal intensity": "≤ 0"}]}, {"target": "AgSla1-D1-D2", "assay": "SPOT peptide array binding signal intensity (averaged, normalized) (arbitrary units (background-subtracted, floor 0; scale differs between SH3 domains)); higher = stronger binding of the SH3 domain to the peptide", "protocol": "as §1", "values": [{"binder": "KTKQQKPAIPQKKSF", "SPOT peptide array binding signal intensity": 17}]}, {"target": "AgSla1-D3", "assay": "SPOT peptide array binding signal intensity (averaged, normalized) (arbitrary units (background-subtracted, floor 0; scale differs between SH3 domains)); higher = stronger binding of the SH3 domain to the peptide", "protocol": "as §1", "values": [{"binder": "KTKQQKPAIPQKKSF", "SPOT peptide array binding signal intensity": 19.5}]}, {"target": "CaAbp1-D1", "assay": "SPOT peptide array binding signal intensity (averaged, normalized) (arbitrary units (background-subtracted, floor 0; scale differs between SH3 domains)); higher = stronger binding of the SH3 domain to the peptide", "protocol": "as §1", "values": [{"binder": "KTKQQKPAIPQKKSF", "SPOT peptide array binding signal intensity": 4040}]}, {"target": "CaAbp1-D2", "assay": "SPOT peptide array binding signal intensity (averaged, normalized) (arbitrary units (background-subtracted, floor 0; scale differs between SH3 domains)); higher = stronger binding of the SH3 domain to the peptide", "protocol": "as §1", "values": [{"binder": "KTKQQKPAIPQKKSF", "SPOT peptide array binding signal intensity": 6440}]}, {"target": "CaBbc1", "assay": "SPOT peptide array binding signal intensity (averaged, normalized) (arbitrary units (background-subtracted, floor 0; scale differs between SH3 domains)); higher = stronger binding of the SH3 domain to the peptide", "protocol": "as §1", "values": [{"binder": "KTKQQKPAIPQKKSF", "SPOT peptide array binding signal intensity": 149}]}, {"target": "CaBem1-D1", "assay": "SPOT peptide array binding signal intensity (averaged, normalized) (arbitrary units (background-subtracted, floor 0; scale differs between SH3 domains)); higher = stronger binding of the SH3 domain to the peptide", "protocol": "as §1", "values": [{"binder": "KTKQQKPAIPQKKSF", "SPOT peptide array binding signal intensity": 3}]}, {"target": "CaBzz1-D1", "assay": "SPOT peptide array binding signal intensity (averaged, normalized) (arbitrary units (background-subtracted, floor 0; scale differs between SH3 domains)); higher = stronger binding of the SH3 domain to the peptide", "protocol": "as §1", "values": [{"binder": "KTKQQKPAIPQKKSF", "SPOT peptide array binding signal intensity": 742}]}, {"target": "CaBzz1-D2", "assay": "SPOT peptide array binding signal intensity (averaged, normalized) (arbitrary units (background-subtracted, floor 0; scale differs between SH3 domains)); higher = stronger binding of the SH3 domain to the peptide", "protocol": "as §1", "values": [{"binder": "KTKQQKPAIPQKKSF", "SPOT peptide array binding signal intensity": 584}]}, {"target": "CaCyk3", "assay": "SPOT peptide array binding signal intensity (averaged, normalized) (arbitrary units (background-subtracted, floor 0; scale differs between SH3 domains)); higher = stronger binding of the SH3 domain to the peptide", "protocol": "as §1", "values": [{"binder": "KTKQQKPAIPQKKSF", "SPOT peptide array binding signal intensity": 2}]}, {"target": "CaFus1", "assay": "SPOT peptide array binding signal intensity (averaged, normalized) (arbitrary units (background-subtracted, floor 0; scale differs between SH3 domains)); higher = stronger binding of the SH3 domain to the peptide", "protocol": "as §1", "values": [{"binder": "KTKQQKPAIPQKKSF", "SPOT peptide array binding signal intensity": "≤ 0"}]}, {"target": "CaHof1", "assay": "SPOT peptide array binding signal intensity (averaged, normalized) (arbitrary units (background-subtracted, floor 0; scale differs between SH3 domains)); higher = stronger binding of the SH3 domain to the peptide", "protocol": "as §1", "values": [{"binder": "KTKQQKPAIPQKKSF", "SPOT peptide array binding signal intensity": 2}]}, {"target": "CaHse1", "assay": "SPOT peptide array binding signal intensity (averaged, normalized) (arbitrary units (background-subtracted, floor 0; scale differs between SH3 domains)); higher = stronger binding of the SH3 domain to the peptide", "protocol": "as §1", "values": [{"binder": "KTKQQKPAIPQKKSF", "SPOT peptide array binding signal intensity": 1.75}]}, {"target": "CaLsb1", "assay": "SPOT peptide array binding signal intensity (averaged, normalized) (arbitrary units (background-subtracted, floor 0; scale differs between SH3 domains)); higher = stronger binding of the SH3 domain to the peptide", "protocol": "as §1", "values": [{"binder": "KTKQQKPAIPQKKSF", "SPOT peptide array binding signal intensity": "≤ 0"}]}, {"target": "CaLsb4", "assay": "SPOT peptide array binding signal intensity (averaged, normalized) (arbitrary units (background-subtracted, floor 0; scale differs between SH3 domains)); higher = stronger binding of the SH3 domain to the peptide", "protocol": "as §1", "values": [{"binder": "KTKQQKPAIPQKKSF", "SPOT peptide array binding signal intensity": "≤ 0"}]}, {"target": "CaMyo5", "assay": "SPOT peptide array binding signal intensity (averaged, normalized) (arbitrary units (background-subtracted, floor 0; scale differs between SH3 domains)); higher = stronger binding of the SH3 domain to the peptide", "protocol": "as §1", "values": [{"binder": "KTKQQKPAIPQKKSF", "SPOT peptide array binding signal intensity": 1.5}]}, {"target": "CaNbp2", "assay": "SPOT peptide array binding signal intensity (averaged, normalized) (arbitrary units (background-subtracted, floor 0; scale differs between SH3 domains)); higher = stronger binding of the SH3 domain to the peptide", "protocol": "as §1", "values": [{"binder": "KTKQQKPAIPQKKSF", "SPOT peptide array binding signal intensity": "≤ 0"}]}, {"target": "CaRvs167", "assay": "SPOT peptide array binding signal intensity (averaged, normalized) (arbitrary units (background-subtracted, floor 0; scale differs between SH3 domains)); higher = stronger binding of the SH3 domain to the peptide", "protocol": "as §1", "values": [{"binder": "KTKQQKPAIPQKKSF", "SPOT peptide array binding signal intensity": 2.33}]}, {"target": "CaRvs167-3", "assay": "SPOT peptide array binding signal intensity (averaged, normalized) (arbitrary units (background-subtracted, floor 0; scale differs between SH3 domains)); higher = stronger binding of the SH3 domain to the peptide", "protocol": "as §1", "values": [{"binder": "KTKQQKPAIPQKKSF", "SPOT peptide array binding signal intensity": 1.5}]}, {"target": "CaSho1", "assay": "SPOT peptide array binding signal intensity (averaged, normalized) (arbitrary units (background-subtracted, floor 0; scale differs between SH3 domains)); higher = stronger binding of the SH3 domain to the peptide", "protocol": "as §1", "values": [{"binder": "KTKQQKPAIPQKKSF", "SPOT peptide array binding signal intensity": "≤ 0"}]}, {"target": "CaSla1-D1-D2", "assay": "SPOT peptide array binding signal intensity (averaged, normalized) (arbitrary units (background-subtracted, floor 0; scale differs between SH3 domains)); higher = stronger binding of the SH3 domain to the peptide", "protocol": "as §1", "values": [{"binder": "KTKQQKPAIPQKKSF", "SPOT peptide array binding signal intensity": 1260}]}, {"target": "CaSla1-D3", "assay": "SPOT peptide array binding signal intensity (averaged, normalized) (arbitrary units (background-subtracted, floor 0; scale differs between SH3 domains)); higher = stronger binding of the SH3 domain to the peptide", "protocol": "as §1", "values": [{"binder": "KTKQQKPAIPQKKSF", "SPOT peptide array binding signal intensity": "≤ 0"}]}, {"target": "ScAbp1", "assay": "SPOT peptide array binding signal intensity (averaged, normalized) (arbitrary units (background-subtracted, floor 0; scale differs between SH3 domains)); higher = stronger binding of the SH3 domain to the peptide", "protocol": "as §1", "values": [{"binder": "KTKQQKPAIPQKKSF", "SPOT peptide array binding signal intensity": 1480}]}]}
